# Results: PubChem BioAssay (NCI)
# Compounds without any hit were thinned out: in the full panel of roughly 83,000, 20% have a hit.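 Testing used 96-well plates and a 48-hour single-concentration exposure. Example: -40 means 40% of the starting cells died.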 A number with no mark means an inactive call. The source made the active and inactive calls. How the source made its calls: active means growth percent below 10; inactive means the rest.
# Tests used:
# Assay in all cases: NCI-60 one-dose screen, 48 h (100 = growth as untreated, 0 = no growth, -100 = all killed)
# Details in all cases: 10 µM unless noted
# NCI-H23 lung = test system: NCI-H23 lung
# NCI-H226 lung = test system: NCI-H226 lung
# NCI-H322M lung = test system: NCI-H322M lung
# HOP-62 NSCLC = test system: HOP-62 NSCLC
# NCI-H460 lung = test system: NCI-H460 lung
# HOP-92 NSCLC = test system: HOP-92 NSCLC
# NCI-H522 lung = test system: NCI-H522 lung
# A549/ATCC NSCLC = test system: A549/ATCC NSCLC
# 786-0 renal = test system: 786-0 renal
# COLO 205 colon = test system: COLO 205 colon
Compound,growth (NCI-H23 lung),growth (NCI-H226 lung),growth (NCI-H322M lung),growth (HOP-62 NSCLC),growth (NCI-H460 lung),growth (HOP-92 NSCLC),growth (NCI-H522 lung),growth (A549/ATCC NSCLC),growth (786-0 renal),growth (COLO 205 colon)
O=C(CSc1nnc(-c2ccc(NC(=O)c3cccnc3)cc2)o1)Nc1cccc(Br)c1,92.8%,97.7%,97.2%,99.2%,103%,88.7%,41.4%,95.1%,94.2%,88.4%
COc1cccc(-c2nn(-c3ccccc3)cc2-c2ccnc(NCCCNC(=O)Nc3ccc(Cl)c(Cl)c3)c2)c1,15.1%,47.9%,24.3%,-5.99% (active),18.5%,-11.7% (active),-37% (active),7.3% (active),-38.7% (active),-44.7% (active)
COc1cccc(-c2nn(-c3ccccc3)cc2-c2ccnc(NCCNC(=O)Nc3cccc(C(F)(F)F)c3)c2)c1,35.8%,61%,35.8%,9.97% (active),7.98% (active),0.983% (active),-17.9% (active),7.06% (active),22.7%,-13.3% (active)
Cn1c(=O)c2c(nc(Cl)n2CCl)n(C)c1=O,3.75% (active),120%,103%,115%,111%,97.6%,84.8%,106%,90.4%,60.8%
O=C(NCCCNc1cc(-c2cn(-c3ccccc3)nc2-c2cccc(O)c2)ccn1)c1ccc(F)cc1,42%,58.9%,62.8%,26.2%,27.9%,14.4%,9.35% (active),16.1%,-49.4% (active),-59.1% (active)
CCN(CC)CCCNc1ccc(Nc2ccc(OC)cc2)cc1,92.3%,110%,83.3%,98.1%,64.2%,83.6%,64%,92.1%,94.2%,85.7%
COc1ccc2c(c1)[nH]c(=O)c1c3cccnc3cn21,36.6%,66.3%,85.8%,38.4%,1.71% (active),73.5%,12%,13%,25.7%,-45.4% (active)
Fc1ccc(CNc2c3ccccc3nc3ccccc23)cc1F,35.2%,47.6%,39%,51.3%,14.6%,-8.56% (active),37%,29.1%,31.4%,16.1%
O=Cc1c[nH]c2ccc(-c3csc4ccccc34)cc12,58%,73.8%,83.2%,42.8%,29.3%,55.9%,41.3%,48.1%,58.4%,71.6%
N#CC1=C(c2ccc(Br)cc2)NC(SCC(=O)c2ccc(Br)cc2)NC1=O (stereo not given),105%,97%,104%,98.6%,107%,102%,99.5%,93.8%,92.6%,116%
Cc1ccc(C(=O)CSc2nc(-c3ccc(Br)cc3)c(C#N)c(=O)[nH]2)cc1,92.6%,101%,100%,89.1%,102%,92.2%,90%,101%,98.7%,102%
C#Cc1cccc(NC(=O)c2ccc(NC(=O)CCl)cc2)c1,-55.2% [8.25 µM] (active),8.52% [8.25 µM] (active),86.6% [8.25 µM],10.7% [8.25 µM],-24.6% [8.25 µM] (active),-57.6% [8.25 µM] (active),-51.6% [8.25 µM] (active),59.1% [8.25 µM],-50.8% [8.25 µM] (active),-66.9% [8.25 µM] (active)
CCn1c(C)nc2cc(C(N)=O)ccc21,94.3%,89.9%,86.8%,89.3%,101%,90.7%,90.7%,104%,96.3%,120%
